Out of some 360,000 compounds screened, about 7,500 (2.1%) were called active. About 20% were inconclusive and are not listed. For the sample, actives were picked, then their nearest neighbours and some compounds at random. A number with no mark means an inactive call. Calls follow the shape of the dose curve; as a rule, active = well fitted inhibition curve with a large enough effect; inconclusive = small, poorly fitted or top-dose-only effect, or effect the other way; inactive = flat fitted curve, though single readings scatter.
Test: Nrf2 qHTS screen for inhibitors; also: nearly all actives have a fitted effect of over 60% in size
Details: A549 ARE-Fluc reporter, luciferase luminescence, 18-24 h; series mostly up to 46 µM; activity change, negative = inhibition: at the top concentration
Outline: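 In this cell-based qHTS, ARE-driven firefly luciferase in A549 cells reports Nrf2 activity; the luminescent signal after BugLite lysis is the measured value, with a prior CellTiter-Fluor read for cell health.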
% is scaled to controls: 0 for no effect and ±100 for the full control effect; potency is read from the fitted curve at half-maximal effect.

First: CCOC(=O)C1=C(C)N(C[C@@H]2CC[C@@H](Cc3ccc(-c4ccccc4)cc3)O2)C(=O)NC1c1ccc([N+](=O)[O-])cc1 (stereo partly specified)
Second: O=C(Nn1c(-c2ccccc2)nc2ccccc2c1=O)c1ccc([N+](=O)[O-])cc1
The “activity change, negative = inhibition” value of the first is lower: -22.3% for the first, -12.6% for the second.

First: Cc1ccc(F)cc1NC(=O)CCSc1nc(-c2ccco2)cc(C(F)(F)F)n1
Second: COc1ccc(CCNC(=O)CSc2nc3[nH]ncc3c(=O)n2-c2cccc(C(F)(F)F)c2)cc1OC
The “activity change, negative = inhibition” value of the first is higher: -13.2% for the first, -14.3% for the second.

Going from `COc1ccc2[nH]c3nc(SCC(=O)NC4CC4)nnc3c2c1` to `CCOc1ccc2[nH]c3nc(SCC(=O)NC4CCCC4)nnc3c2c1`, the “activity change, negative = inhibition” value rises from 0.184% to 3.92%.

First: CCOC(=O)c1cccc(NC(=O)C(Cc2ccccc2)NS(=O)(=O)c2cccc3nsnc23)c1 (stereo unspecified)
Second: O=S(=O)(Nc1ccc2nc(-c3cccc(Cl)c3)oc2c1)c1ccccc1
The “activity change, negative = inhibition” value of the first is higher: 24.3% for the first, -21.7% for the second.

Compared with `Cc1ccc2oc3c(c(=O)c2c1)C(c1ccc(O)cc1)N(Cc1ccc2c(c1)OCO2)C3=O` (stereo unspecified), `COc1cccc(C2c3c(ncn(-c4cccc(Br)c4)c3=N)Oc3ccc4ccccc4c32)c1` (stereo unspecified) is higher in “activity change, negative = inhibition” value: -8.81% for the first, 5.52% for the second.

Going from `CC(C)[C@@H](C(=O)OCC(=O)c1ccc2c(c1)NC(=O)CO2)N1C(=O)c2ccccc2C1=O` to `CCOC(=O)c1cc(NC(=O)c2ccc(F)cc2)c(=O)n2c1oc1ccccc12`, the “activity change, negative = inhibition” value falls from -8% to -17.2%.

Going from `CC(C)c1ccc(S(=O)(=O)Nc2ccc(O)c(Sc3nc4ccccc4s3)c2)cc1` to `CC(C)OCCCNC(=O)c1cc(Sc2ccc(F)cc2)nc2ccccc12`, the “activity change, negative = inhibition” value falls from 9.38% to -13.6%.

First: O=C(CCC(=O)c1ccccc1)NCc1cccc(C(F)(F)F)c1
Second: O=C(CCn1ccc2cc(S(=O)(=O)N3CCCC3)ccc21)NCc1cccc(Cl)c1
The “activity change, negative = inhibition” value of the first is higher: 3.64% for the first, -6.98% for the second.

First: COc1ccc(-c2nc(=N)sn2-c2ccccc2)cc1
Second: O=c1c2c(-c3ccccc3)ccnc2[nH]n1-c1ccccc1
The “activity change, negative = inhibition” value of the first is higher: 24% for the first, -2.93% for the second.

Compared with `Cc1ccc(NC2=C(c3ccc(C(F)(F)F)cc3)C(=O)c3ccccc32)cc1F`, `O=C(Nc1ccccc1C(=O)Nc1ccncc1)c1ccc([N+](=O)[O-])cc1` is higher in “activity change, negative = inhibition” value: -20.5% for the first, 6.83% for the second.

First: COc1cccc(CNCCSc2nnnn2C)c1OCc1ccccc1Cl
Second: COc1ccc(C)cc1Nc1nc2ccccc2c2nnc(C)n12
The “activity change, negative = inhibition” value of the first is lower: -11.2% for the first, 18.3% for the second.

Going from `COc1cc(OC)c(OC)cc1/C=N/Nc1ncnc2c1[nH]c1ccc(C)cc12` to `COc1ccc(-n2c(C)cc(C(=O)COC(=O)c3cc(OC)c(OC)cc3NC(=O)c3cccs3)c2C)cc1`, the “activity change, negative = inhibition” value falls from 1.21% to -0.74%.

Going from `Cc1ccc(CCNC(=O)c2nnc(Cc3cccc(F)c3)o2)cc1` to `Cc1ccc(OC(=O)CSc2nnc(-c3cccs3)o2)cc1`, the “activity change, negative = inhibition” value rises from -25.7% to 1.89%.

Going from `CCOC(=O)c1ccc(CSc2nnc3cc(C)c4ccccc4n23)cc1` to `CCOC(=O)C1CCN(c2ncnc3c2c(-c2ccccc2)cn3-c2ccc(C)cc2)CC1`, the “activity change, negative = inhibition” value falls from 15% to 8.13%.

First: COC(=O)c1cccc(N2C(=O)C3C4C=CC(CC4)C3C2=O)c1 (stereo unspecified)
Second: CC1C=CCC2C(=O)N(c3cccc(C(=O)N4CCCCCC4)c3)C(=O)C12 (stereo unspecified)
The “activity change, negative = inhibition” value of the first is lower: 0.177% for the first, 10.5% for the second.

Compared with `O=C(c1ccco1)N(Cc1cccs1)c1ccc(O)cc1`, `O=C(c1cccs1)c1cn(CCOc2ccc(Cl)cc2)c2ccccc12` is lower in “activity change, negative = inhibition” value: -5.51% for the first, -11% for the second.

Compared with `COc1cc(OC)cc(-c2nc3nc(C)c(CCC(=O)Nc4ccccc4)c(C)n3n2)c1`, `COc1ccccc1-c1cc2nc(C)c(CCC(=O)NC3CCCCC3)c(C)n2n1` is lower in “activity change, negative = inhibition” value: -0.881% for the first, -10.5% for the second.

First: CCCSc1ncc(Cl)c(C(=O)Nc2sc3c(c2C(=O)NCCOC)CCCC3)n1
Second: Cc1cc(C(=O)OCC(=O)Nc2nnc(C(C)C)s2)c2ccccc2n1
The “activity change, negative = inhibition” value of the first is lower: -19.9% for the first, -6.29% for the second.

Compared with `Cc1ccc(CSc2nc3[nH]ncc3c(=O)[nH]2)cc1`, `CCc1ccc(C2C(C(=O)Nc3ccccc3)=C(C)Nc3c(C(=O)Nc4ccc(C)cc4)cnn32)cc1` (stereo unspecified) is lower in “activity change, negative = inhibition” value: 2.03% for the first, -7.44% for the second.

Going from `COc1ccc(S(=O)(=O)Nc2cccc3c2O[C@H](CN(C)S(=O)(=O)c2ccc(OC)cc2)[C@@H](C)CN([C@H](C)CO)C3=O)cc1` to `CCc1ccc(CN(C)C(C)C(=O)Nc2ccc(S(=O)(=O)N3CCCC3)cc2)cc1` (stereo unspecified), the “activity change, negative = inhibition” value rises from -25% to -9.67%.

Going from `CC(=O)c1cccc(NC(=O)COc2ccc(S(=O)(=O)N3CCOCC3)cc2)c1` to `CC(=O)c1ccc(NC(=O)CSc2nc3ccccc3c(=O)n2CCCN2CCOCC2)cc1`, the “activity change, negative = inhibition” value rises from -4.98% to 8.57%.

Compared with `CC(=O)c1cccc(S(=O)(=O)N2CCC(n3nnc4cc(F)ccc43)CC2)c1`, `CCOc1ccc2nc(NC(=O)c3cc([N+](=O)[O-])ccc3N3CCOCC3)sc2c1` is lower in “activity change, negative = inhibition” value: -2.65% for the first, -23.6% for the second.

First: CCC(=O)NC(Nc1nc2ccc(C)cc2s1)(C(=O)OC)C(F)(F)F (stereo unspecified)
Second: Cc1cc(C(=O)OCC(=O)Nc2nccs2)c2ccccc2n1
The “activity change, negative = inhibition” value of the first is lower: 4.39% for the first, 19.8% for the second.

Going from `Cc1cc(C)cc(OCC(=O)Nc2ccc(N3CCOCC3)cc2N2CCOCC2)c1` to `O=C(Cn1cnc2c(OCc3ccccc3)ncnc21)NCc1nc2ccccc2[nH]1`, the “activity change, negative = inhibition” value rises from -24.6% to 4.45%.

In the case of `O=C(CSc1nnc2c(n1)[nH]c1ccccc12)NC1CCCCC1`, the Potency was 3.66 µM (active).
In the case of `O=C(CCC(=O)N1CCN(S(=O)(=O)c2ccc(Cl)cc2)CC1)NCc1cccc(C(F)(F)F)c1`, the Potency was 8.2 µM (active).
With `O=C(Nc1cc(-c2ccccc2)nn1-c1ccccc1F)c1ccc([N+](=O)[O-])cc1` the Potency was 20.6 µM (active).
In the case of `CC(C)OCCCNc1ncnc2c1[nH]c1ccc(F)cc12`, the Potency was 4.11 µM (active).
With `Cc1cccc(N2CCN(C(=O)c3cccc(N4C(=O)C5C6C=CC(C6)C5C4=O)c3)CC2)c1C` (stereo unspecified) the Potency was 18.4 µM (active).
In the case of `COc1ccccc1-c1cc2nc(C)c(CCC(=O)O)c(C)n2n1`, the Potency was 3.66 µM (active).
In the case of `CCc1ccc(-n2c(SCc3cc(=O)n4cc(Br)ccc4n3)nc3[nH]ncc3c2=O)cc1`, the Potency was 16.4 µM (active).
For `CC(=O)c1cccc(Nc2ccc3cc(S(=O)(=O)N4CCC(C)CC4)ccc3n2)c1`, the Potency was 20.6 µM (active).
For `O=C(NC(Nc1nc2ccc([N+](=O)[O-])cc2s1)(C(F)(F)F)C(F)(F)F)c1ccccc1`, the Potency was 2.59 µM (active).
For `O=c1[nH]cnc2c1c(-c1ccccc1)cn2-c1ccc(F)cc1`, the Potency was 25.9 µM (active).
For `COc1ccc(-n2c(C)cc(C(=O)CSc3nnc(-c4cccs4)o3)c2C)cc1`, the Potency was 18.4 µM (active).
In the case of `Cc1cc(C(=O)OCC(=O)N2C(C)CCCC2C)c2ccccc2n1` (stereo unspecified), the Potency was 18.4 µM (active).

For `CCCCOc1ccc(C(=O)N2CC(=O)Nc3ccc(Br)cc3C2c2ccc(F)cc2)cc1` (stereo unspecified), the activity change, negative = inhibition was -25.1% [at 9.27 µM].

From PubChem BioAssay AID504444 (National Center for Advancing Translational Sciences (NCATS), 2011)
